# Results filed as inconclusive are left out. A call without a number means that no potency is given here. Activity calls are given as the source filed them. Unless noted, calls come from the whole dose curve; as a rule, active = well fitted curve in the direction sought with a large enough effect; inconclusive = small, poorly fitted or top-dose-only effect, or another doubt; inactive = no such curve, though single readings can be large; an effect the other way counts as inactive or inconclusive.
# Columns and labels:
# [1] = Confirmation and Secondary Assay for Modulators of Hemoglobin Beta Chain Splicing at IVS2 705 locus (AID 930);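 note: HeLa cells stably expressing the EGFP-705 splicing reporter; GFP fluorescence per well restored by corrected splicing of the IVS2-705 intron in EGFP; series mostly up to about 46 µM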
# Outline: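 Read-out: total peak GFP fluorescence per well (488 nm excitation, 500-520 nm emission) by laser-scanning cytometry. Cells: HeLa EGFP-705 splicing reporter, 2 days compound exposure in Optimem/2% FCS.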
# [2] = Cell Viability - LYMP2-001 (AID 921); note: nearly all actives have a fitted effect of over 70% in size; note: potency is the fitted concentration of half-maximal effect
# Outline: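 Human lymphoblastoid LYMP2-001 cells, 2500 per well, in complete medium, treated 24 h at 37 C. Viability from cellular ATP by CellTiter-Glo luminescence; AC50 from Hill-equation fits of qHTS concentration-response.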
# [3] = MultiTox-Fluor Cytotoxicity Assay - LYMP1-001 - Dead Cells (AID 946); note: potency is the fitted concentration of half-maximal effect
# Outline: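 In this qHTS, 15 uM tetraoctylammonium bromide defined 100% and DMSO defined basal activity. Lymphoblastoid cells (LYMP1-001, 2500 per well) received compound for 16 hr at 37 C before a fluorogenic dead-cell substrate readout at 485/520 nm.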
# [4] = MultiTox-Fluor Cytotoxicity Assay - LYMP1-001 - Live Cells (AID 947); note: potency is the fitted concentration of half-maximal effect
# [5] = MultiTox-Fluor Cytotoxicity Assay - LYMP1-002 - Live Cells (AID 955);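 note: cells exposed to compound for 16 hours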; note: potency is the fitted concentration of half-maximal effect
# Outline: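 In this qHTS viability format, lymphoblastoid cells (LYMP1-002, human) received compound for 16 hr at 37 C. Fluorogenic GF-AFC cleavage by viable cells was detected at 405/510 nm after 1 h at room temperature.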
# [6] = qHTS Assay for Identification of Small Molecule Agonists for Thrombopoietin (TPO) Signaling Pathway (AID 917)
# Outline: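 Stimulation at the TPO EC50 (26 pM final) was used to detect activators. Ba/F3 mouse cells bearing human TPO receptor and a luciferase reporter under the Glycoprotein IIb promoter were exposed to compounds for 24 hrs at 37 C.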
# [7] = target: Muscarinic acetylcholine receptor M1 (Rattus norvegicus) (UniProt P08482); test: qHTS Assay for Antagonists of Acetylcholine Muscarinic M1 Receptor: Kinetic Measurement of Intracellular Calcium Response (AID 943);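 note: Fluo-4 calcium signal as peak divided by basal fluorescence over 4 min; series mostly up to about 35 µM; nearly all actives have a fitted effect of over 75% in size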
# Sequence of Muscarinic acetylcholine receptor M1 (Rattus norvegicus) (P08482 whole entry, looked up): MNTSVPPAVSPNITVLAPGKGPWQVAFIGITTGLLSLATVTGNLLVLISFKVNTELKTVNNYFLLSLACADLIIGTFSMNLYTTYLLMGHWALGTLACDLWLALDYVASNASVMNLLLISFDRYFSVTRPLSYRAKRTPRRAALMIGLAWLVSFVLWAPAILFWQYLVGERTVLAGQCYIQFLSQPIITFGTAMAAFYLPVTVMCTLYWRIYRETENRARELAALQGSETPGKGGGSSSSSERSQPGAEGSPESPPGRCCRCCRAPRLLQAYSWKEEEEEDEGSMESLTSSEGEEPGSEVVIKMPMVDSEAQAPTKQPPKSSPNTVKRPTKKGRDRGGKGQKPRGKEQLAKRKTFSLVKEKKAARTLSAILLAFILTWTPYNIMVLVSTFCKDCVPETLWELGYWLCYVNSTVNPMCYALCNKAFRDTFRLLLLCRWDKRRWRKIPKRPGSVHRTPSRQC
# Outline: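 Quantitative HTS in CHO-M1 (rat receptor) cells: 10 min compound exposure ahead of 100 nM carbachol, Fluo-4 fluorescence followed 4 min, value expressed as peak-to-basal ratio.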
# [8] = target: Pyruvate kinase (Leishmania mexicana) (UniProt Q27686); test: qHTS Validation Assay for Inhibitors of Leishmania Mexicana Pyruvate Kinase (AID 945)
# Sequence of Pyruvate kinase (Leishmania mexicana) (Q27686 2-499 E452W): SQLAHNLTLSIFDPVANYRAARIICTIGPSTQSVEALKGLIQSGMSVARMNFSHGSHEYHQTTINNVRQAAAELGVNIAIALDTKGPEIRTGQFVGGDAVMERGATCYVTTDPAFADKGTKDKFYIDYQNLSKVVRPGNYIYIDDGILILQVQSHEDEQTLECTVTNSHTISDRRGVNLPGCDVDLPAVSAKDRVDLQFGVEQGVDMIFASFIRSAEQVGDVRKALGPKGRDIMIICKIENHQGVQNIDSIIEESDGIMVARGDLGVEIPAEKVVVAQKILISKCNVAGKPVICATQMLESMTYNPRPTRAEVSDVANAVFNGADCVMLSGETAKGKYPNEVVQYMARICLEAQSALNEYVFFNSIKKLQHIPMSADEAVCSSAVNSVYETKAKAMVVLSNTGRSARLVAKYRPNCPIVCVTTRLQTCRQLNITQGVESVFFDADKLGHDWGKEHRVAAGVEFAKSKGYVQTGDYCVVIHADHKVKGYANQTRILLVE
# Outline: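 Luminescent ATP detection (PKLight) after a 1 h room-temperature reaction of 0.2 nM LmPYK E451W mutant with 0.5 mM PEP and 0.1 mM ADP at pH 7.2. Activity is normalized to DMSO-only control wells.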
# [9] = target: Pyruvate kinase PKM (Homo sapiens) (UniProt P14618); test: qHTS Assay for Activators of Human Muscle Pyruvate Kinase (AID 954; active = well fitted curve in the direction sought with a large enough effect, not every such curve was filed as active)
# Sequence of Pyruvate kinase PKM (Homo sapiens) (P14618 whole entry, looked up): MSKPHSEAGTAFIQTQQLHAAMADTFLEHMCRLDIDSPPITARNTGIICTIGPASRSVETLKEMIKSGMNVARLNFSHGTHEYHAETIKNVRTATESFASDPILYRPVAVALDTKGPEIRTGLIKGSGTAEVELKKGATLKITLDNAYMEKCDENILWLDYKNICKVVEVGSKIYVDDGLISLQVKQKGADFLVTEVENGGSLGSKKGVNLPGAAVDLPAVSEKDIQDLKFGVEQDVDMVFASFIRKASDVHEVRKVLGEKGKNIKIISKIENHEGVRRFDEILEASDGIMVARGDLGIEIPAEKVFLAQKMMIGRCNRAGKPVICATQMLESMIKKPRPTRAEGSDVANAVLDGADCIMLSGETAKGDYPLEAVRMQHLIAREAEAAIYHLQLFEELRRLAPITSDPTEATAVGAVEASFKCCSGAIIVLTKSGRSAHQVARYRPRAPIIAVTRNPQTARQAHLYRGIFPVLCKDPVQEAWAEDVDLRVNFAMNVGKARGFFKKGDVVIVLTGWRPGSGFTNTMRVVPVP
# Outline: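 Screening used highly purified human pyruvate kinase M2 under submaximal activity, with PEP at its Km and ADP below Km. After an hour at room temperature, ATP was read by luciferase luminescence.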
# [10] = target: Muscarinic acetylcholine receptor M1 (Rattus norvegicus) (UniProt P08482); test: qHTS Assay for Antagonists of Acetylcholine Muscarinic M1 Receptor: Measurement of IP-One Response (AID 944); note: nearly all actives have a fitted effect of over 75% in size
# Outline: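 Antagonism was measured as loss of carbachol-driven (EC80) IP1 accumulation in CHO cells carrying rat M1, using a homogeneous IP-One TR-FRET kit read at 620 and 665 nm.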
smiles,measurement,setting,value
CN(CCOc1ccc(CC2SC(=O)NC2=O)cc1)c1ccccn1 (centres undefined),Potency,[1],inactive
Cc1ccnc2c1NC(=O)c1cccnc1N2C1CC1,Potency,[2],inactive
same,Potency,[3],inactive
same,Potency,[4],inactive
same,Potency,[5],inactive
CN(Cc1cc(Br)cc(Br)c1N)C1CCCCC1,Potency,[1],inactive
NC(N)=NC(N)=NCCc1ccccc1,Potency,[2],inactive
same,Potency,[3],inactive
same,Potency,[4],inactive
same,Potency,[5],inactive
OCc1ccc(-c2nn(Cc3ccccc3)c3ccccc23)o1,outcome,[6],inactive
same,outcome,[7],inactive
same,outcome,[8],inactive
same,outcome,[9],inactive
CCc1cc(C(N)=S)ccn1,Potency,[2],inactive
same,Potency,[1],inactive
same,Potency,[3],inactive
same,Potency,[4],inactive
same,Potency,[5],inactive
O=C(N[C@H](CO)[C@H](O)c1ccc([N+](=O)[O-])cc1)C(Cl)Cl,Potency,[2],inactive
same,Potency,[3],inactive
same,Potency,[4],inactive
same,Potency,[5],inactive
COc1cc2ncnc(Nc3cccc(Cl)c3)c2cc1OC,outcome,[6],inactive
same,outcome,[8],inactive
same,outcome,[9],inactive
NC(=O)N1c2ccccc2CC(=O)c2ccccc21,Potency,[1],inactive
N[C@@H](Cc1ccc(O)c(O)c1)C(=O)O,outcome,[6],inactive
same,outcome,[10],inactive
same,outcome,[9],inactive
COc1ccc(C(=O)CC(=O)c2ccc(C(C)(C)C)cc2)cc1,Potency,[1],inactive
NNC(=O)c1ccncc1,Potency,[2],inactive
same,Potency,[1],inactive
same,Potency,[3],inactive
same,Potency,[4],inactive
same,Potency,[5],inactive
Cc1noc(NS(=O)(=O)c2ccc(N)cc2)c1C,Potency,[2],inactive
same,Potency,[1],inactive
same,Potency,[3],inactive
same,Potency,[4],inactive
same,Potency,[5],inactive
CC(=O)CC(c1ccccc1)c1c(O)c2ccccc2oc1=O (centres undefined),Potency,[1],inactive
Cc1nnc(NS(=O)(=O)c2ccc(N)cc2)s1,Potency,[2],inactive
same,Potency,[1],inactive
same,Potency,[3],inactive
same,Potency,[4],inactive
same,Potency,[5],inactive
CCCCS(=N)(=O)CCC(N)C(=O)O (centres undefined),Potency,[1],inactive
NC(=O)c1cccc(N)c1,outcome,[6],inactive
same,outcome,[8],inactive
same,outcome,[9],inactive
C1CCC(C(CC2CCCCN2)C2CCCCC2)CC1 (centres undefined),Potency,[1],inactive
CN(C)c1ccc(C(=C2C=CC(=[N+](C)C)C=C2)c2ccc(N(C)C)cc2)cc1,Potency,[2],1.26 µM (active)
same,Potency,[1],inactive
same,Potency,[3],12.6 µM (active)
same,Potency,[4],25.1 µM (active)
same,Potency,[5],10 µM (active)
Cc1ncc([N+](=O)[O-])n1CCO,Potency,[2],inactive
same,Potency,[1],inactive
same,Potency,[3],inactive
same,Potency,[4],inactive
same,Potency,[5],inactive
NCCCC(O)(P(=O)(O)O)P(=O)(O)O,Potency,[1],inactive
CC1=NN(c2ccccc2)C(=O)C1,Potency,[2],inactive
same,Potency,[1],inactive
same,Potency,[3],inactive
same,Potency,[5],inactive
O=C(O)c1cccnc1,Potency,[1],inactive
CC[C@H](C)C(=O)O[C@H]1C[C@@H](C)C=C2C=C[C@H](C)[C@H](CC[C@@H]3C[C@@H](O)CC(=O)O3)[C@H]21,Potency,[2],inactive
same,Potency,[3],inactive
same,Potency,[4],inactive
same,Potency,[5],inactive
O=C(O)c1cc(=O)[nH]c(=O)[nH]1,Potency,[2],inactive
same,Potency,[3],inactive
same,Potency,[4],inactive
same,Potency,[5],inactive
C[C@]12C=CC(=O)C=C1CC[C@@H]1[C@@H]2C(=O)C[C@@]2(C)[C@H]1CC[C@]2(O)C(=O)CO,Potency,[2],inactive
same,Potency,[3],inactive
same,Potency,[4],inactive
same,Potency,[5],inactive
Cc1cc(NS(=O)(=O)c2ccc(N)cc2)no1,Potency,[2],inactive
same,Potency,[1],inactive
same,Potency,[3],inactive
same,Potency,[4],inactive
same,Potency,[5],inactive
COc1ccc2cc3[n+](cc2c1OC)CCc1cc2c(cc1-3)OCO2,Potency,[2],39.8 µM (active)
same,Potency,[1],inactive
same,Potency,[3],inactive
same,Potency,[5],inactive
COc1c(N2CCNC(C)C2)c(F)cc2c(=O)c(C(=O)O)cn(C3CC3)c12 (centres undefined),Potency,[1],inactive
CC(=O)[C@H]1CC[C@H]2[C@@H]3CCC4=CC(=O)CC[C@]4(C)[C@H]3CC[C@]12C,Potency,[2],inactive
same,Potency,[4],inactive
same,outcome,[9],inactive
same,Potency,[5],inactive
OC(Cn1cncn1)(Cn1cncn1)c1ccc(F)cc1F,Potency,[1],inactive
Cc1ccc(S(=O)(=O)N[C@@H](Cc2ccccc2)C(=O)CCl)cc1,outcome,[7],inactive
same,outcome,[10],inactive
same,outcome,[8],inactive
same,outcome,[9],inactive
CC(C)(C)NC(=O)[C@H]1CC[C@H]2[C@@H]3CC[C@H]4NC(=O)C=C[C@]4(C)[C@H]3CC[C@]12C,outcome,[8],inactive
same,outcome,[9],inactive
N=C(N)c1ccc(OCCCCCOc2ccc(C(=N)N)cc2)cc1,Potency,[3],inactive
same,Potency,[4],inactive
same,Potency,[5],inactive

# Source: PubChem BioAssay (NCATS)
